Bioassay records deposited in PubChem by National Center for Advancing Translational Sciences (NCATS).
IL1B secr inh – inhibitors of inflammasome signaling (IL-1 beta secretion). 360,000 tested, 4.7% active. activity change, % at 57.5 µM. THP-1 LPS/ATP IL-1B secretion, AlphaLISA, 16 h; active compounds read low; in the data active = activity change below about -50%; inconclusive = mostly about -30% to -49%
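Secreted IL-1B measured by AlphaLISA bead assay after 16 h compound exposure of THP-1 cells; compounds (final up to 57.5 uM) added 1 h before LPS (250 ng/mL) and ATP (1.25 mM) stimulation; lower signal means less secretion.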
DT40 TDP1 no CPT – qHTS for Inhibitors of human tyrosyl-DNA phosphodiesterase 1 (TDP1): qHTS in cells in absence of CPT. DT40 Tdp1-/- hTDP1 cells, no CPT, ATP luminescence, 48 h. Potency, µM (series often up to 46.2 µM), without a hit: top-dose activity change, negative = growth inhibition, actives largely listed as inhibitors. 420,000 tested, 15% active; note: potency is the fitted concentration of half-maximal effect; nearly all actives have a fitted effect of over 55% in size
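Readout: luminescence from CellTiter-Glo after 30 min in the dark at RT. Cells: DT40 Tdp1-/- with stable hTDP1, 400/well. Exposure: compounds alone, ≥48 hr, 37 °C.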
HT1080 IDH1KD tx – HT-1080 IDH1 knockdown cell toxicity (counter line) | HT-1080 IDH1 knockdown viability, ATP luminescence, 48 h | Potency, µM (series often up to 46.1 µM), inactives show at the top dose activity, negative = toxicity, hits mostly cytotoxic | 360,000 tested, 2% active;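 note: potency is the fitted concentration of half-maximal effect; 0% = DMSO wells and -100% = cell-free medium wells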
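Assay cells: HT-1080 with IDH1 knockdown, 750 per well, RPMI/5% FBS. Exposure: 48 h at 37 °C following 2 h pre-incubation. Read: CellTiter-Glo luminescence; fitted concentration-response, curve class assigned.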
HT1080-NT tox – kills 2HG-producing HT-1080-NT fibrosarcoma cells | HT-1080-NT fibrosarcoma viability, CellTiter-Glo ATP luminescence, 48 h | 360,000 tested, 1.6% active | Potency, µM (top dose mostly 46.1 µM), inactives show at the highest dose activity, negative = less viability, hits mostly cytotoxic | AID 686970;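 note: NT is the 2HG producing partner of a matched IDH1 knockdown line; potency is the fitted concentration of half-maximal effect; 0% = DMSO-treated cells and -100% = media-only wells without cells; nearly all actives have a fitted effect of over 55% in size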
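Luminescent CellTiter-Glo readout after 48 hours of compound exposure at 37 degrees C defined viability of HT-1080-NT cells. Activity was normalized to DMSO wells and cell-free media wells; concentration-response curves were fitted and assigned curve classes.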
ALOX12 inh – inhibitors of human 12S-lipoxygenase ALOX12; 580,000 tested, 1.1% active; AID 1671190; P18054; Potency, µM (doses to about 108 µM), for inactives: at the highest dose activity change, negative = inhibition, actives largely listed as inhibitors; purified 12hLO, xylenol orange hydroperoxide absorbance; note: potency is the fitted concentration of half-maximal effect
Target sequence (P18054 whole entry, looked up): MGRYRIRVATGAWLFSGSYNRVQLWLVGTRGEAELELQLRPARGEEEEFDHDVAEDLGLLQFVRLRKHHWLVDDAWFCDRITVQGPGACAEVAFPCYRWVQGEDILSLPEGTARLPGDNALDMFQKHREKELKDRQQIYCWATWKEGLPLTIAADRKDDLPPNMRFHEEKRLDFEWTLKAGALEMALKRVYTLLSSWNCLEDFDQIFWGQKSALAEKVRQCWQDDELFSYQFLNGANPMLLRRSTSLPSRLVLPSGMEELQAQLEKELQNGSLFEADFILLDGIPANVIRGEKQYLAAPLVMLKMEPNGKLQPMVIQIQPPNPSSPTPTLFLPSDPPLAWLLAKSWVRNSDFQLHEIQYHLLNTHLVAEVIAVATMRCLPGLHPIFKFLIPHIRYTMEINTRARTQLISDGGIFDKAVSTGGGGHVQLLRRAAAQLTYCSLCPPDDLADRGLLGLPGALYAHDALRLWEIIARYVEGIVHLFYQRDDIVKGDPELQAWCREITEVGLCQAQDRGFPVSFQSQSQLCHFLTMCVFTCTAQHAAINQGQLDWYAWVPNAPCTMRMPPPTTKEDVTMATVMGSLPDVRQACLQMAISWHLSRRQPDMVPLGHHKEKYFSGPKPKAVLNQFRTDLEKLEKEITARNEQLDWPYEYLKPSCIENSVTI
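Hydroperoxide product was detected by ferrous iron/xylenol orange as the 573 to 405 nm absorbance ratio. Arachidonic acid at 40 uM (final) was turned over for 30 min at room temperature by 150 nM human 12hLO, pH 7.0 Hepes buffer, after 15 min compound preincubation.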
TDP1 cell CPT – growth inhibition of DT40 Tdp1-/-;hTDP1 cells with camptothecin (screen for TDP1 inhibitors); chicken DT40 Tdp1-/-;hTDP1 cells + 20 nM CPT, ATP luminescence, 48 h; Potency, µM (series often up to 46.2 µM), without a hit: at the highest dose activity change, negative = growth inhibition, most hits filed as inhibitors; 420,000 tested, 12% active; AID 686979; note: potency is the fitted concentration of half-maximal effect; nearly all actives have a fitted effect of over 55% in size
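Cell growth measured by CellTiter-Glo luminescence after a minimum 48 h, 37 C compound exposure with 20 nM CPT in Tdp1-knockout DT40 cells stably expressing hTDP1, seeded 400/well; qHTS titration format.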
The depositor's hits bear a star; ? = inconclusive; · = not tested or not shown; [ ] = dose if it differs, or a comment. Many of the other results were omitted from the sample, so hits are more common in it than they were. Unless noted, calls come from the whole dose curve; as a rule, active = well fitted curve in the direction sought with a large enough effect; inconclusive = small, poorly fitted or top-dose-only effect, or another doubt; inactive = no such curve, though single readings can be large; an effect the other way counts as inactive or inconclusive. Unless noted, % is set by controls: 0 for no effect and ±100 for the full control effect.

SMILES	IL1B secr inh	DT40 TDP1 no CPT	HT1080 IDH1KD tx	HT1080-NT tox	ALOX12 inh	TDP1 cell CPT
COCC(=O)N(C1CCOCC1)C1CCN(C(=O)Cc2ccccc2F)CC1	·	·	·	·	45%	·
Cc1ccc(-n2c(SCC(=O)NC3CCS(=O)(=O)C3)nc3ccccc3c2=O)c(C)c1 (stereo not drawn)	0	16µM*	-8%	-10%	9%	?
CCc1nc2ccc(C(=O)NCCOc3ccc(OC)cc3)cn2c1N(C)CCCc1ccccc1	0	?	-4%	?	23%	?
CCC(C(=O)Nc1cc(OC)ccc1OC)n1nc(-c2ccccc2)c2c(c1=O)CCCC2 (stereo not drawn)	·	18µM*	·	·	-16%	16µM*
COC(=O)c1c(NC(=S)NN2CCN(C)CC2)sc2c1CCC(C)C2 (stereo not drawn)	-69*	?	16µM*	18µM*	-23%	?
Cc1ccc(-c2cc(-c3ccc4c(c3)NC(=O)CO4)nc3c2COc2ccc(C)cc2-3)cc1	·	2.1µM*	·	·	-19%	?
CCN1C=C(Cc2ccccc2C)C2=C(C1)C(c1ccccc1C)C(C#N)=C(N)O2 (stereo not drawn)	?	21µM*	?	?	?	16µM*
CN1CCC(N(C)C(=S)NC(=O)c2cc(-c3cccc(Br)c3)nc3ccccc23)CC1	25	18µM*	4%	-4%	?	?
Cc1nc2ccccc2c2oc(C(=O)NCCCN3CC(C)CC(C)C3)cc12 (stereo not drawn)	-19	-24%	-29%	-24%	-7%	?
S=C1Cc2ccccc2C(c2ccc(Cl)cc2)N1 (stereo not drawn)	30	23µM*	-23%	-11%	?	?
CCCCC1=CC2=CC(=O)C(C)(OC(=O)c3cccs3)C(=O)C2=CO1 (stereo not drawn)	29	-5%	11%	4%	28µM*	-1%
CS(=O)(=O)c1ccc(-c2cc(NC=O)c3ncc(-c4ccc(F)cc4)n3c2)cc1	-14	23µM*	?	?	0%	23µM*
Cc1c(NN=C(C#N)C#N)c(=O)n(-c2ccccc2)n1C	-61*	?	-2%	3%	2%	-85%
COc1cc(C2CC(=O)Nc3c2c(=O)n(C)c2ncnn32)cc(OC)c1OC (stereo not drawn)	·	·	·	·	-18%	·
Cc1ccc(Nc2nc3ccccc3c3nncn23)cc1C	·	16µM*	·	·	-1%	8.2µM*
O=C(NCCN1CCOCC1)c1ccc2c(c1)N(Cc1ccc(Cl)cc1)C(=O)CS2	-8	?	?	-14%	?	?
CCN(CC)C(=O)COc1ccc(/C(C)=N/NC(=O)c2ccccc2-n2cccc2)cc1	-2	?	-1%	7%	335%	-15%
Cc1ccc(CN2C(=O)C(O)(CC(=O)c3c(C)n[nH]c3C)c3ccccc32)cc1 (stereo not drawn)	·	·	·	·	2%	·
O=C(c1ccc2c(=O)n(Cc3ccccc3)c(=S)[nH]c2c1)N1CCOCC1	38	-28%	-13%	0%	1%	-20%
COc1cccc(-c2onc3ccc(C(=O)/C=C/N(C)C)cc23)c1	-66*	16µM*	-3%	-19%	?	?
CC(C)Oc1cccc(-c2cc(C(=O)N3CCN(c4ncccn4)CC3)c3ccccc3n2)c1	·	·	·	·	19%	·
COc1ccc(Cn2c(=O)c3oc4ccccc4c3n(Cc3ccc(Cl)cc3)c2=O)cc1	·	0%	·	·	-20%	0%
O=C(O)CSCC(=O)N1CCN(c2ncnc3scc(-c4ccccc4)c23)CC1	16	3%	0%	13%	-3%	1%
COc1ccc(CN2C(=O)c3ccccc3C2=O)cc1C(=O)OCC(=O)NC1CCCCC1	-4	4%	6%	1%	7%	5%
CC(C)(C)OC(=O)C[C@@H]1C/C=C\C[C@H](CC(=O)N(CCO)Cc2ccccc2)C(=O)N2CCC[C@H]2COC1=O	-2	?	2%	1%	0%	?
SMILES	IL1B secr inh	DT40 TDP1 no CPT	HT1080 IDH1KD tx	HT1080-NT tox	ALOX12 inh	TDP1 cell CPT
CCCn1c(/C=C/c2ccccc2)nc2ccccc21	-21	23µM*	10µM*	10µM*	3%	?
CC1CCN(c2oc(-c3ccco3)nc2S(=O)(=O)c2ccccc2)CC1	-53*	?	-27%	-23%	?	-8%
O=C1NC(C(=O)NC2CCCC2)Cn2cccc21 (stereo not drawn)	·	·	·	·	25%	·
O=C(CSc1nc2ccccc2c(=O)n1-c1ccc(F)cc1F)Nc1ccc(N2CCOCC2)cc1	-6	21µM*	-2%	-2%	10%	23µM*
CC(=O)NCCc1cc2ccc(C)c(C)c2[nH]c1=O	12	-2%	9%	-1%	41%[57.4 µM]	0%
COc1ccc(N/C=C/C(=O)c2sc(-c3ccccc3)nc2C)cc1	-19	21µM*	?	?	-3%	16µM*
COc1ccc(Cc2c(-c3ccc(F)cc3)nc3ccc(Cl)cn23)c(C)c1	0	?	?	-20%	28µM*	?
CCc1cccc(NC(=O)CN2C(=O)NC3(CCCCCCC3)C2=O)c1	8	15µM*	?	-28%	8%	10µM*
O=C(Nc1ccc(N2CCN(C(=O)c3ccccc3)CC2)c(Cl)c1)c1ccco1	-79*	13µM*	?	-20%	5%	16µM*
CCOc1ccc(NC(=O)C2CCN(S(=O)(=O)c3ccc4c(c3)CC(C)N4C(C)=O)CC2)cc1 (stereo not drawn)	52	?	-8%	-3%	?	?
Cc1onc(-c2ccccc2)c1C(=O)NC(=S)NNC(=O)c1ccccc1O	100	3.3µM*	5.2µM*	8.2µM*	?	3.7µM*
Cn1cnc(S(=O)(=O)N2CCCCC2c2cc(C(=O)NCc3ccc(Cl)c(Cl)c3)no2)c1 (stereo not drawn)	-12	6.5µM*	-33%	?	-25%	?
Cc1cc(C(=O)Nc2ccc(Cl)cc2)n(-c2ccccc2)n1	?	4%	3%	-16%	-7%	?
C=C(c1ccccc1C)[n+]1ccccc1	39	?	6%	-2%	12%	-24%
O=C(CCSc1nc2ccccc2s1)NC1CCc2ccccc21 (stereo not drawn)	·	·	·	·	7%	·
CC(C)CN1C(=O)c2cccn2CC1C(=O)NCC1CC1 (stereo not drawn)	·	·	·	·	13%	·
CC(C)NC(=O)c1nc(-c2ccc(Cl)cc2Cl)c2cnccn12	·	·	·	·	2%[6.33 µM]	·
CC1(c2ccc3noc(-c4ccccc4)c3c2)OCCO1	?	?	3%	6%	?	-1%
COc1ccc(-n2c(NN)nc3sc4c(c3c2=O)CCCC4)cc1	-15	?	?	?	-2%	-3%
